Screens from PubChem.
The sample as a whole holds a higher share of hits than the screen did.
ERK EGF block: inhibitors of EGF-stimulated ERK signaling pathway; HEK293-V1b, EGF-stimulated phospho-ERK AlphaScreen; Potency, µM (doses to about 11.5 µM), hits mostly inhibitors; 130,000 tested, 0.41% active; AID 1454; active = well fitted inhibition curve with a large enough effect; note: nearly all actives have a fitted effect of over 55% in size
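EGF-stimulated (25 nM, 5 min) phospho-ERK in HEK293 cells stably expressing V1b, cells pretreated 30 min with compound at 37C. Homogeneous AlphaScreen read on lysates.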
Of the large screens only hits and unclear results are named; the others gave an inactive call.

C[C@@]12CCC(=O)C=C1CC[C@@H]1[C@@H]2[C@H](O)C[C@]2(C)[C@@H]1CC[C@]2(O)C(=O)CO	none
CC(=O)N1CCC2(CCN(Cc3ccc(C#N)cc3)CC2)CC1	none
Cc1ccc(O)c(C(=O)c2cc(C#N)c(=O)n(Cc3ccccc3)c2)c1	none
COc1cccc([C@@H]2Oc3ccc(OC)cc3C[C@H]2OC(=O)Nc2cc(OC)c(OC)c(OC)c2)c1	none
CN(C)c1ccc(N=C/C=C2/N(C)c3ccccc3C2(C)C)cc1	ERK EGF block 14.1µM
Cc1ccc(O)c(C(=O)c2cc(C#N)c3nc4ccccc4n3c2)c1	ERK EGF block 31.6µM
CN(C(=O)COc1ccccc1C(=O)NCCOc1ccccc1)c1ccccc1	ERK EGF block 32µM
CCCCCCCCCC(=O)O[C@H](CC(=O)O)C[N+](C)(C)C	none
CC(=O)Nc1ccc(Oc2ccccc2)cc1	none
N#Cc1c(N2CCOCC2)nsc1-c1ccc(C(F)(F)F)cc1	none
Cc1ccc(-c2nnc(N3CCN(C(=O)COc4cccc(C)c4)CC3)c3ccccc23)cc1	ERK EGF block 40µM
COc1ccccc1N1C(=O)C2CCC(c3ccccc3)CC2C1=O (configuration not stated)	none
Cc1cccc[n+]1CCCCCCCCCC[n+]1ccccc1C	none
CC(C)(C)c1ccc(/C=C/C(=O)Nc2ccc3c(c2)OCCO3)cc1	none
Cn1cccc1/C=N/N1CCN(c2ccccn2)CC1	none
Cc1ccc(/C=C2\C(=O)Nc3ccccc32)o1	none
CN1/C(=C\C(=S)NC(=O)c2ccc([N+](=O)[O-])cc2)C(C)(C)c2ccccc21	none
Cc1cccn2c1nc(=S)n2C(=O)c1ccco1	none
Nc1ccc(N=Nc2ccccc2)c2ccccc12	ERK EGF block 17.8µM
Cc1cc(=O)[nH]c(NCc2ccccc2)n1	none
Cc1cc(N)c2ccccc2[n+]1CCCCCCCCCCCCCC[n+]1c(C)cc(N)c2ccccc21	ERK EGF block 28.2µM
C[C@H](NC(=O)c1nc[nH]c1C(=O)N[C@@H](Cc1ccccc1)C(=O)OCc1ccccc1)c1ccccc1	none
O=C(O)c1ccc(C(=O)C(=O)c2ccccc2)cc1	none
C=C1C(=O)C=C2CN(C(=O)c3ccccc3)[C@@](Cc3ccc(OC)cc3)(C(=O)OC)[C@@H]12	ERK EGF block 12.6µM
Cc1cccc(Nc2ccc(NCc3ccccc3)nn2)c1	none
O=C(c1cnccn1)N1CCC2(CC1)CN(c1ccccn1)C2	none
CC(C)(C)OC(=O)NCc1ccc(NC(=O)c2nc[nH]c2C(=O)N[C@@H](Cc2ccccc2)C(=O)OC(C)(C)C)cc1	none
COc1ccc(-c2cc(C(F)F)n3ncc(C(=O)Nc4c(C)n(C)n(-c5ccccc5)c4=O)c3n2)cc1	none
Cc1ccccc1-c1nc(-n2ccnc2)c2ccccc2n1	none
CCCCC/C=C\C/C=C\C[C@H](O)/C=C/C=C\CCCC(=O)O	none
COC(=O)[C@@]1(Cc2ccccc2)[C@H]2c3cc(C(=O)N4CCCC4)[nH]c3C[C@H]2CN1C(=O)c1ccccc1	none
CN1CCC/C1=C/C=C1\SC(=S)NC1=O	none
O=C(NC1CCCC1)c1cc(COc2ccc3ncccc3c2)on1	none
O=c1cc(-c2cccc(O)c2O)oc2ccccc12	none
Cc1ccccc1-c1cc(-n2ccnc2)ncn1	none
COc1ccc(C)cc1N1C(=N)/C(=C2/Nc3ccccc3S2)C(c2ccccc2)C1=O (configuration not stated)	ERK EGF block 20µM
COc1ccc(N2CCN(C(=S)NCc3ccc(C)cc3)CC2)cc1	none
O=C(c1csnn1)N1CCC2(CC1)CCN(c1ccccc1)CC2	none
CC(C)C[C@H](NC(=O)c1[nH]cnc1C(=O)Nc1ccc(CNC(=O)OC(C)(C)C)cc1)C(=O)OCc1ccccc1	none
CC(C)[C@@H](CC(=O)N[C@@H]1CCCC[C@H]1C(=O)N[C@H](CC(=O)N[C@@H](CCC(=O)O)CC(=O)O)Cc1c[nH]c2ccccc12)NC(=O)C[C@H](Cc1c[nH]c2ccccc12)NC(=O)[C@@H]1CNCC[C@H]1N	none
COc1ccccc1CN1CCCC2(CCNCC2)C1	none
COC(=O)[C@@]1(Cc2ccc(OC)cc2)[C@@H]2[C@@H](CC(=O)[C@H]2CC(=O)C(=O)N(C)C)CN1C(=O)c1ccccc1	none
CCC/C=C(\CCC)C(NS(=O)(=O)c1ccc(C(F)(F)F)cc1)c1ccc(-c2ccccc2)cc1 (configuration not stated)	none
C=CC[n+]1c(/C=C2\C=Cc3cc(C)ccc3N2CC)ccc2ccccc21	ERK EGF block 22.4µM
C(=N\N1CCN(Cc2ccccc2)CC1)/c1cccnc1	none
O=C(O)c1ccc(/C=N/N2CCN(Cc3cccc4ccccc34)CC2)cc1	none
CN1C(=CC=C2C=C(I)C(=O)C(I)=C2)C(C)(C)c2ccccc21	ERK EGF block 12.6µM
